# Test results as given in ChEMBL document CHEMBL3988442, “University of Dundee, Small-Polar-MMV Screening Library” (2021).
# For some assays here: Results with a measured potency or affinity are listed apart.
# Columns and labels:
# Parameters in all cases: scale not given: direction of the effect not stated beside the values
# [1] = molecular target: Protein translocase subunit SecA (Escherichia coli (strain K12)) (UniProt P10408); experiment: Assay to Identify E. coli SecA ATPase Inhibitors; assay type: functional; conditions: 30 µM
# Protein translocase subunit SecA (Escherichia coli (strain K12)), sequence (P10408 whole entry): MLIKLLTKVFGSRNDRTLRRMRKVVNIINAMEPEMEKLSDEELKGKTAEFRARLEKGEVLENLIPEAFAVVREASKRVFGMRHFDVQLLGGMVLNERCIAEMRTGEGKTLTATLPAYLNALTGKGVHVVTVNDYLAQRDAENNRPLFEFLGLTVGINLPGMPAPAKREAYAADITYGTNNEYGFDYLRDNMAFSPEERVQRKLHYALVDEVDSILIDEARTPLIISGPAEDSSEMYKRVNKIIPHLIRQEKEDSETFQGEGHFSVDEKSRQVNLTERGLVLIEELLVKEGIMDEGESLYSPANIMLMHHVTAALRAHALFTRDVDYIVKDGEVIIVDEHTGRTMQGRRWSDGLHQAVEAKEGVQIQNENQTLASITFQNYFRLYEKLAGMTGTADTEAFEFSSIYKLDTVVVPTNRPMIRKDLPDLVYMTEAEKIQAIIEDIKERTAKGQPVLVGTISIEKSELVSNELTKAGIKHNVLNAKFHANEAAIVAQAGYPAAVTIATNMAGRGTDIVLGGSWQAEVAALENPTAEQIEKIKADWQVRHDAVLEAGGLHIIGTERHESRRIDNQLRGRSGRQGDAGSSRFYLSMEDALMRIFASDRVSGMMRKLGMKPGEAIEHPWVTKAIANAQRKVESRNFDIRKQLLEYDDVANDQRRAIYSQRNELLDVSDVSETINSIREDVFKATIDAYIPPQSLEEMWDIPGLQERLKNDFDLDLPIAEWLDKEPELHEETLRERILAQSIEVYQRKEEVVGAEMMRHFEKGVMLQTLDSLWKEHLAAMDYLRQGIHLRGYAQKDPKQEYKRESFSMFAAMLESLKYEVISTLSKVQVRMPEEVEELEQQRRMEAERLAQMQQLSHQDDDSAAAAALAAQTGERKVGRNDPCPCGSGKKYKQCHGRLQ
# [2] = molecular target: T1, Ubiquitin-activating enzyme e1, putative (Leishmania donovani (strain BPK282A1)) (UniProt E9BSI1); experiment: Leishmania donovani Ubiquitin Activating Enzyme (LdE1); assay type: functional; conditions: 30 µM
# T1 sequence (whole entry): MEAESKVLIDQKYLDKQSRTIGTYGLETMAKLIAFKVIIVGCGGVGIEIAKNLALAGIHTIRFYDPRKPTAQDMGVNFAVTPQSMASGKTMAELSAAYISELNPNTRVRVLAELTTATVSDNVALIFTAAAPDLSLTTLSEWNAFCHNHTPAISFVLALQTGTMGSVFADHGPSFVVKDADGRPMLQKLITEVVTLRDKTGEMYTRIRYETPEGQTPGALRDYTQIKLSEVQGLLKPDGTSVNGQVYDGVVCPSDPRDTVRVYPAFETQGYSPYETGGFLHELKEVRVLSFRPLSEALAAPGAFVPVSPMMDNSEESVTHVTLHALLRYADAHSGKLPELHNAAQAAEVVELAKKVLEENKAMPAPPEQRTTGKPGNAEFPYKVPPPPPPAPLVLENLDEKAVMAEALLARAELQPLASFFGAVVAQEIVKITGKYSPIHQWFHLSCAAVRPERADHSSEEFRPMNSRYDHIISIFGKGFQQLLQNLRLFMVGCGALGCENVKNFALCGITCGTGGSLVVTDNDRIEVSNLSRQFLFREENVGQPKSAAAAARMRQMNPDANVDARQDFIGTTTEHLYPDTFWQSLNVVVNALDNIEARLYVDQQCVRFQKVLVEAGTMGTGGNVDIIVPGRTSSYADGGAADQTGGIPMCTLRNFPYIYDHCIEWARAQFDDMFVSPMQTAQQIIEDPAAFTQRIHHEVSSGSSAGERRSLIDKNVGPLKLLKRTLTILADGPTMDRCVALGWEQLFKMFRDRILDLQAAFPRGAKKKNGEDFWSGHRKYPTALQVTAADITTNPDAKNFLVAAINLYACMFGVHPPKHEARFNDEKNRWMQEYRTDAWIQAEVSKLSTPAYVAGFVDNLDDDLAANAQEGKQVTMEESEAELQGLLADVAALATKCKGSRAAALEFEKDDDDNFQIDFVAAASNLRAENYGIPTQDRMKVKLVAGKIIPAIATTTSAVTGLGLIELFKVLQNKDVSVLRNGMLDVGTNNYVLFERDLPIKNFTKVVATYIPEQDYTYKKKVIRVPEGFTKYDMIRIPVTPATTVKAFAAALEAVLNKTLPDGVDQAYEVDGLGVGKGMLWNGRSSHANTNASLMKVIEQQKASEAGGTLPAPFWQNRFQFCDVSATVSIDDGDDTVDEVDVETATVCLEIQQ
# [3] = molecular target: AMP-activated protein kinase, AMPK (Homo sapiens) (UniProt P54646+O43741+P54619+Q9UGJ0+Q9Y478+Q13131+Q9UGI9); experiment: AMP-dependent Kinase enzyme assay. An in vitro enzyme assay that detects ADP turnover that is directly proportional to AMPK activity. This uses naive AMPK that is activated during the assay with MK-8722; assay type: functional; conditions: 30 µM
# [4] = molecular target: Sialic acid-binding Ig-like lectin 9 (Homo sapiens) (UniProt Q9Y336); experiment: Hs-Siglec9 ALPHAscreen SOP 20170721; conditions: 10 µM
# Sialic acid-binding Ig-like lectin 9 (Homo sapiens), sequence (Q9Y336 whole entry): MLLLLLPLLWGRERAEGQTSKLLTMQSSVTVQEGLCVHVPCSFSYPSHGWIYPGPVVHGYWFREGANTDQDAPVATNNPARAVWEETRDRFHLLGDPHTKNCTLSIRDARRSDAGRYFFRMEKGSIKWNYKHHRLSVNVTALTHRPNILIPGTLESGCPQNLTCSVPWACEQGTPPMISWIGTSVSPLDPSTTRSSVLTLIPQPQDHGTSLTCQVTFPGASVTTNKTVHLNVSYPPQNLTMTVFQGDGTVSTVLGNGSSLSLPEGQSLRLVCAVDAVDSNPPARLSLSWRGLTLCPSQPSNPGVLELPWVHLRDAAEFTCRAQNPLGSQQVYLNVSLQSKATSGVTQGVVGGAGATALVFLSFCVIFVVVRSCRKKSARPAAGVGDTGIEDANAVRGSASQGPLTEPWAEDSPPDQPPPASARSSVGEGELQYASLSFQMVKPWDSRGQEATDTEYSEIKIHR
# Trypanosoma cruzi = experiment: Trypanosoma cruzi phosphomannomutase and mannose-1-phosphate guanylyltransferase assay; assay type: functional; conditions: 10 µM
# [5] = molecular target: T2, Arginase-2, mitochondrial (Homo sapiens) (UniProt P78540); experiment: in vitro enzyme assay to detect the production of urea directly proportional to the activity of Arginase II; assay type: functional; conditions: 33.3 µM; note: in the data most compounds retested in dose-response had high values
# T2 sequence (whole entry): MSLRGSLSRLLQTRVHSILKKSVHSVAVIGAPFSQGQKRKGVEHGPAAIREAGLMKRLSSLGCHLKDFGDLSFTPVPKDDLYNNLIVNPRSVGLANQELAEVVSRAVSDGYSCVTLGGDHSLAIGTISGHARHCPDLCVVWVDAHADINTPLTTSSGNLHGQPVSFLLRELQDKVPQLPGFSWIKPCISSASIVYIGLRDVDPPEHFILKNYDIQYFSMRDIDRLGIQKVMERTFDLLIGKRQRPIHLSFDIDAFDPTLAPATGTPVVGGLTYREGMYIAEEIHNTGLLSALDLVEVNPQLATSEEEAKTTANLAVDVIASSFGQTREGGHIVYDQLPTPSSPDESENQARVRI
# [6] = molecular target: T3, Proteasome subunit beta (Trypanosoma cruzi) (UniProt O96673); experiment: Trypanosoma cruzi proteasome chymotrypsin-like activity (TcProtChymo) assay.; note: in the data most compounds retested in dose-response had high values; assay type: functional; conditions: 9.37 µM
# T3 sequence (whole entry): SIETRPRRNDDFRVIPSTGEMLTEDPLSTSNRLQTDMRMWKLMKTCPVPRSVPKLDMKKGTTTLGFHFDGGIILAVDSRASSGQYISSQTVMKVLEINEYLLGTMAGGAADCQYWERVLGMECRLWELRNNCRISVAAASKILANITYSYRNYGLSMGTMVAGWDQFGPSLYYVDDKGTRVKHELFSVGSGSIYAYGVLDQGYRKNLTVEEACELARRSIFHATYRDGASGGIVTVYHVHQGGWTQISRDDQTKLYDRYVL
# Homo sapiens = species: Homo sapiens; experiment: To identify inhibition of the IFN signalling (Jak-Stat) pathway via expression of an eGFP reporter gene under the control of an IFN-stimulated response element (ISRE) containing MxA promoter.; assay type: functional; conditions: 30 µM
# [7] = molecular target: T4, Tyrosyl-tRNA synthetase, putative (Trypanosoma cruzi (strain CL Brener)) (UniProt Q4DSP6); experiment: Trypanosoma cruzi tyrosyl tRNA synthetase (TcYRS) _High Tyrosine SOP; assay type: functional; conditions: 30 µM; note: in the data most compounds retested in dose-response had high values
# T4 sequence (whole entry): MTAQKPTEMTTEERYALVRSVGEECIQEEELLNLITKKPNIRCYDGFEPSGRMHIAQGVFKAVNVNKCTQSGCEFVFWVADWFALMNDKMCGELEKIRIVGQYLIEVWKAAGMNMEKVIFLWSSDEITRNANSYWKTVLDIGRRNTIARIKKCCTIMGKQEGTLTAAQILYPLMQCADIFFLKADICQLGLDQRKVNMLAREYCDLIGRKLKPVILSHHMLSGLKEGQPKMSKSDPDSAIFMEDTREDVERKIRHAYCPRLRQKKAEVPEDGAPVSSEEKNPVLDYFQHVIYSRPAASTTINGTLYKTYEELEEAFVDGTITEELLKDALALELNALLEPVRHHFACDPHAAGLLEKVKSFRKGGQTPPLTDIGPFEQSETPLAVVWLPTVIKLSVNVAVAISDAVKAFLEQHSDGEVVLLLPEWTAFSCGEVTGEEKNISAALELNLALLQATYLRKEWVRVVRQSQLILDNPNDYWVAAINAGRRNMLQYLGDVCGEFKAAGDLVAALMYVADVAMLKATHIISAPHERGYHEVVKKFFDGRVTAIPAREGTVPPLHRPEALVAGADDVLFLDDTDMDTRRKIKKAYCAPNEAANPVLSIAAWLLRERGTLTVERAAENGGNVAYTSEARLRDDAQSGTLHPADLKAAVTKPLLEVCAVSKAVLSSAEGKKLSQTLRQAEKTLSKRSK
# [8] = molecular target: T4, Tyrosyl-tRNA synthetase, putative (Trypanosoma cruzi (strain CL Brener)); experiment: Trypanosoma cruzi tyrosyl tRNA synthetase (TcYRS) SOP; assay type: functional; conditions: 30 µM
# [9] = molecular target: Chromo domain-containing protein 1 (Saccharomyces cerevisiae (strain ATCC 204508 / S288c) (Baker's yeast)) (UniProt P32657); experiment: ScCHD-1 Enzyme Inhibition Assay; assay type: functional; conditions: 30 µM; note: in the data most compounds retested in dose-response had high values
# Chromo domain-containing protein 1 (Saccharomyces cerevisiae (strain ATCC 204508 / S288c) (Baker's yeast)), sequence (P32657 whole entry, the tested form may be a part): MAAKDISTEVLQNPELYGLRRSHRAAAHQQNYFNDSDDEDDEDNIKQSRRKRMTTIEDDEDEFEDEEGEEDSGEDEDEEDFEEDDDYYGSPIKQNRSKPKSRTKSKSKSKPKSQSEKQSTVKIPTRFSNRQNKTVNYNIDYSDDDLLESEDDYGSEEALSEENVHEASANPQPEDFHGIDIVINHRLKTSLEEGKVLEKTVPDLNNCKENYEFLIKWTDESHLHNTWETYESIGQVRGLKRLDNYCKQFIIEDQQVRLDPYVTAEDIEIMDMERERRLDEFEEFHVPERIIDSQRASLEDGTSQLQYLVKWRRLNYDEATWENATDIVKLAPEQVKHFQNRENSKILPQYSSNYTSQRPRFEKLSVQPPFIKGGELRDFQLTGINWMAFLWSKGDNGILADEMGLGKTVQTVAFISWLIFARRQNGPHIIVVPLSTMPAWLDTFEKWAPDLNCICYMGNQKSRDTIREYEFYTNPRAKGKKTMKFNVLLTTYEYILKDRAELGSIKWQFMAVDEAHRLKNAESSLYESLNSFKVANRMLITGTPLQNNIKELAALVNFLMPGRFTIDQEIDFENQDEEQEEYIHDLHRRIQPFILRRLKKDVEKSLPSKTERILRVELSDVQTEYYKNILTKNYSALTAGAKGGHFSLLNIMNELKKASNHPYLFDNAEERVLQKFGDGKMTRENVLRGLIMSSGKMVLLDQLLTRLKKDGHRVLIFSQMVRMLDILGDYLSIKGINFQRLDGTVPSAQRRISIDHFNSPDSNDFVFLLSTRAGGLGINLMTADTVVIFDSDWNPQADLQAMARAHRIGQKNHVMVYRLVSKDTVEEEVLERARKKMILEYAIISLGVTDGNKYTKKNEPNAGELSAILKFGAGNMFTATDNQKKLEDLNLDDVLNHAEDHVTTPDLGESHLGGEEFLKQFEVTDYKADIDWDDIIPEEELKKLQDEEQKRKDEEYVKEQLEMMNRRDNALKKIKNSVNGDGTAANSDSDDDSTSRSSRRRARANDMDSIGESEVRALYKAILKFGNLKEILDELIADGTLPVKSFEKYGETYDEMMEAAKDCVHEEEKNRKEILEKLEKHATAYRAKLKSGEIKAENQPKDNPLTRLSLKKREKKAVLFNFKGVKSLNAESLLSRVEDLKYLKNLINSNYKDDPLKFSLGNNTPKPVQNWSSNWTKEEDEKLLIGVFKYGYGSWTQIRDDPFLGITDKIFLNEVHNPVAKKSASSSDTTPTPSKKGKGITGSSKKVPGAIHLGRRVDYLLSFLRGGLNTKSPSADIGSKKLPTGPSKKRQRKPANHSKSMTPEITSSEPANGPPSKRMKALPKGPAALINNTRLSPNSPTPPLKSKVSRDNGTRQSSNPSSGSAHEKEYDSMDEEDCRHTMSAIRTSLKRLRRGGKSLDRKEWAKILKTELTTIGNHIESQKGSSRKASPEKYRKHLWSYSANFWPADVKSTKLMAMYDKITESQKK
Structure (SMILES),Percent Effect [1] [%],Percent Effect [2] [%],Percent Effect [3] [%],Percent Effect [4] [%],Percent Effect (Trypanosoma cruzi) [%],Percent Effect [5] [%],Percent Effect [6] [%],Percent Effect (Homo sapiens) [%],Percent Effect [7] [%],Percent Effect [8] [%],Percent Effect [9] [%]
CCNC(=O)c1ccc2c(c1)nc1n2CCN(Cc2ccco2)C1,-1.58,2.63,10.5,1.2,-0.0974,-4.73,13.7,8.32,0,0,-5.62
O=C(COc1ccc2c(c1)CCC2)N1CCOCC1c1ncon1 (configuration not stated),-2.91,2.7,-3.96,-4.39,-4.62,1.2,-1.62,13.6,4.43,6.17,-2.72
Cc1ccc(-c2nc(CN3CCc4nn(C)c(=O)cc4C3)no2)cc1,-1.55,-24.3,7.36,-4.73,5.75,2.81,-12.8,2.86,-0.493,-1.24,-4.17
CC(C)c1cc(NC(=O)CN2CCCC2Cn2cccn2)on1 (configuration not stated),-5.87,5.26,-3.45,-1.04,-1.59,3.24,-0.761,15.3,7.39,6.17,9.14
Cn1ccnc1CN(CCCO)C1CCCc2ccccc21 (configuration not stated),-5.87,5.26,3.03,9.71,0.876,-2.37,3.55,18.1,3.19,7.79,-0.447
Cc1nnc2n1CCN(Cc1csc(CC(=O)N(C)C)n1)C2,-4.68,10.8,-6.55,9.69,-1.21,-2.03,3.77,9.18,5.94,13.4,0.846
O=C(COCC1CC1)N1CCCC(n2ccnc2)C1 (configuration not stated),-2.64,11.4,1.59,-0.338,-1.33,2.37,9.26,5.7,1.04,5.06,-21.1
Cc1nc(CN2CCCC(N(C)Cc3nnsc3Cl)C2)no1 (configuration not stated),-5.44,5.2,0.941,-5.57,6.76,-5.26,2.99,-2.55,5.71,7.06,-13.5
CC(NC(=O)CSCC(=O)Nc1ccccc1)c1ccccc1 (configuration not stated),-1.97,2.63,-2,-3.2,-0.654,1.08,-0.761,-13.7,3.45,3.7,8.03
COc1ccc(OC)c(NC(=O)c2nc3ccccc3n(C)c2=O)c1,1.79,-15.6,3.42,-2.14,0.888,3.23,9.22,3.54,1.06,14.1,-7.41
N#Cc1ncn(CCC(=O)Nc2c(Cl)cccc2Cl)n1,-1.01,2.74,-1.08,6.16,1.59,-24.8,19.6,-3.99,11.5,21,-3.19
Cc1cnn(CC2CCCCN2CC(=O)NCc2ccccn2)c1 (configuration not stated),-2.64,-2.63,6.62,0.337,7.11,-1.18,17.4,-2.67,5.32,5.2,-0.694
CCOC[C@@H]1CCC[C@@]12CN(Cc1nccs1)CCO2,0.173,16,-1.62,-5.32,0.787,3.5,17.4,10.8,7.45,19.2,-7.27
CC(C)Oc1cc(N2C[C@@H](C)O[C@@H](C)C2)nc(N)n1,-1.28,8.11,-16.9,-0.905,0,-17.1,12.8,3.78,10.1,12.2,-1.35
Cc1ccc(NC(=O)N2CCN(Cc3noc(C4CC4)n3)CC2)cc1,-10.7,-1.27,5.38,-5.9,-3.38,-4.09,10.1,10.8,-1.04,-5.06,-24.6
CN(Cc1ccc(F)cc1)CC1(O)CCN(C(=O)c2cccn2C)C1 (configuration not stated),-6.43,13.3,2.06,5.19,3.15,-4.43,0.969,3,6.38,8.97,-9.32
CC(C)c1nccn1C1CCCN(C(=O)c2cnn(C)c2C2CC2)C1 (configuration not stated),-1.82,13.2,-2.81,-2.13,2.71,-5.75,6.34,-7.13,13.3,25.9,-8.69
COc1ccc(NC(=O)CNc2ccc(Br)cc2F)cc1,-3.43,5.26,9.89,2.32,-0.487,0,17.7,39.2,-14.9,-13,-4.78
Cc1ccc(OCC(=O)NCC(C)C)nc1,-6.24,13.7,-6.5,6.61,6.94,1.2,4.37,1.54,8.33,11.1,-8.95
CCN1CC(C(=O)N2CCC(Oc3ccccc3Cl)CC2)CC1=O (configuration not stated),-1.39,2.74,6.94,-1.45,-11.5,-4.39,16.7,42.2,3.12,-30.9,-5.81
CN1CCN(Cc2cccnc2)C2(CCN(c3ncc(F)cn3)C2)C1=O (configuration not stated),-4.27,5.2,2.79,8.1,-0.885,-13.8,2.33,-4.32,4.3,8.64,-0.489
CN(C)C(=O)CN1CCCC2(CCN(c3ccsc3)C2=O)C1 (configuration not stated),-1.45,10.7,2.54,-9.8,-5.71,0.233,7.84,14.6,-1.06,-32,-5.89
